# According to ChEMBL document CHEMBL4888484, “Replenishing the malaria drug discovery pipeline: Screening and hit evaluation of the MMV Hit Generation Library 1 (HGL1) against asexual blood stage Plasmodium falciparum ,using a nano luciferase reporter read-out” (2022):
# The whole screen tested about 4,800 compounds, of which about 420 (8.8%) showed an effect of 50% or more. The full list was thinned out, with strong results kept by preference.
# System: Plasmodium falciparum
# Assay: Confirmatory screen in NF54 nanoGlo assay, in single point, at 2uM, 72h
# Format: functional, Erythrocyte
# Details: timepoint 72 hour
row,SMILES,% Inhibition
1,CCOC(=O)c1cnc(N2CCCC2)nc1C1CCN(C(=O)OC(C)(C)C)CC1,-2%
2,COc1ccc(-[n+]2c(-c3ccc(-c4ccccc4)cc3)cn3c2COCC3)cc1,66%
3,Cc1cccc(NC(=O)C(=O)N(C)[C@H]2CCCc3c2cnn3C)c1F,-17%
4,O=C(CCn1nc(-c2ccc(Br)cc2)ccc1=O)NCc1ccc2c(c1)OCO2,-4%
5,CC(C)(C)c1nc(Cn2c3c(sc2=O)CCCC3)no1,1%
6,CCOC(=O)c1cc(NC(=O)C(C)(C)NC(=O)OC(C)(C)C)c(F)cc1C,-2%
7,Cc1c(NS(=O)(=O)c2ccc(Cl)cc2)c(-n2cnnc2)nn1C,-7%
8,COc1ccc(N2CCN(c3nccn4nc(-c5ccc(OC)c(OC)c5)cc34)CC2)cc1,-10%
9,N#Cc1ccc(C(=O)N[C@H]2CCCc3c2cnn3-c2ccccn2)cc1,2%
10,Cc1ccc(COc2cccc(CNC3CC3)c2)cc1,-7%
11,CCC(C)NCC(O)Cn1c(-c2ccccc2)c(-c2ccccc2)c2cc(C)ccc21 (centres undefined),92%
12,CCc1cc(N2C[C@@H]3NC(=O)CN(C)Cc4ccc(OC)c(c4)Oc4cccc(c4)CO[C@H]3C2)nc(N(C)C)n1,60%
13,CC(C)N(CCCNC(=O)c1cnn2c3c(cnc12)CCCCCC3)Cc1ccccc1,0%
14,N#Cc1c(NC(=O)CN2CCC[C@@H]2CO)sc2c1CCCCC2,1%
15,CCOc1cc(C(=O)Nc2ccc3nc4c(c(Nc5ccc(OC)c(OC)c5)c3c2)CCCC4)cc(OCC)c1OCC,96%
16,CNC(=O)CCS(=O)(=O)CCCC(=O)Nc1c(C)cc(C)cc1C,-14%
17,Fc1cccc(-n2nc(-c3ccccc3F)cc2-c2ccccc2F)c1,-6%
18,Cc1nccn1-c1cc(CNC(=O)[C@H]2CCCN(S(=O)(=O)c3cccs3)C2)ccn1,2%
19,COc1ccc(-c2c(C(F)(F)F)n[nH]c2-c2ccc(OCc3ccccc3F)cc2O)cc1,90%
20,O=C([C@H]1CC(=O)N(c2ccc(F)c(Cl)c2)C1)N1CCN(C(c2ccccc2)c2ccccc2)CC1,-3%
21,COc1ccc(C(=O)C[n+]2nc(CNc3ccc(Br)cc3)n3c2CCCCC3)cc1,84%
22,COc1ccc(CCc2nc(NC(=O)c3nc(C)sc3C)n[nH]2)cc1OC,65%
23,CCn1cc(C)c(C(=O)O)c1CC(=O)NCc1ccc(F)cc1,-12%

row,SMILES,% Inhibition
1,Cc1cc(=O)[nH]c(-n2nc(C3CC3)cc2NC(=O)C(c2ccccc2)c2ccccc2)n1,91%
2,N#Cc1ccc(CNc2ccccc2OCC(F)F)o1,-10%
3,CC(C)C(=O)Nc1ccc(-c2cc(-c3ccc(NC(=O)C(C)C)cc3)nc(-c3ccncc3)n2)cc1,56%
4,Cc1cc(C)n(NC(=O)CCn2nc(C(F)(F)F)c(Br)c2C2CC2)c(=O)c1,3%
5,Cn1ncnc1CCNC(=O)NC(C1CCCC1)C1CCCC1,1%
6,CCCCCNC(=O)NCc1ncoc1C,-1%
7,Cc1c(C(=O)NC2CC2)cc(-c2ccccc2)n1C,-3%
8,NCc1ccc(O)c(Br)c1,2%
9,O=C(c1ccccc1F)N(Cc1nccn1Cc1ccccc1F)CC1CC1,20%
10,O=C1Nc2ccccc2O[C@H]2C[C@@H]1N(CC1CC1)C2,-10%
11,Fc1cccc(Br)c1C1CC(c2cccnc2)Nc2ncnn21 (centres undefined),-9%
12,CC1(C)C(NCC(O)COc2ccc(F)c(F)c2)[C@@H]2CCC[C@@H]21 (some centres undefined),72%
13,COc1ccc(-c2noc(Cn3c(=O)c4ccccc4n(CC(=O)Nc4cc(C)ccc4C)c3=O)n2)cc1,0%
14,COc1ccc(-c2cc3n(n2)C[C@@](C)(C(=O)NCc2ccccc2)N(Cc2ccc4c(c2)OCO4)C3=O)cc1,63%
15,O=C(Cn1c(=O)n(-c2cc(F)cc(F)c2)c(=O)c2sccc21)NCc1ccc2c(c1)OCO2,-9%
16,Clc1ccccc1-c1c[nH]c([C@@H]2CCCN2)n1,5%
17,COc1ccc(O)c([C@H]2Nc3ccccc3-n3c(-c4ccc(C)cc4)c4c(=O)n(C)c(=O)n(C)c4c32)c1,25%
18,N#CC(c1ccc(Cl)cc1)N1N=C(c2ccccc2)CC1c1ccccc1 (centres undefined),4%
19,O=C(COc1ccccc1Cl)Nc1ccc(C2(c3ccc(NC(=O)COc4ccccc4Cl)cc3)c3ccccc3-c3ccccc32)cc1,0%
20,Cn1cccc1C(=O)NC1CCN(c2ccc(Cl)c(C#N)n2)CC1,-5%
21,CN1CCC(n2ncc3[nH]c(-c4ccc(C(F)(F)F)cc4)nc32)CC1,96%
22,Cc1cccc(NS(=O)(=O)c2ccc3c(c2)Cc2cc(S(=O)(=O)Nc4cccc(C)c4)ccc2-3)c1,10%
23,CC[C@H](C)NS(=O)(=O)c1cccc(N)c1,-4%

row,SMILES,% Inhibition
1,O=C(Cc1c[nH]c2ccccc12)Nc1ccc(Cl)c2ncccc12,5%
2,Oc1ccc2ncccc2c1[C@@H](Nc1ccccn1)c1cccc(Br)c1,67%
3,COCCN1C(=O)C[C@H](Nc2ccc3c(c2)CCC3)C1=O,1%
4,COc1ccc([C@H](CNC(=O)c2ccccc2)N2CCC(c3ccccc3)=N2)cc1,-3%
5,Nc1ccc2c(c1)Oc1cc(N)ccc1OCCOCCOCCO2,-10%
6,COc1cccc(C(=O)N2CCC3(CC2)C[C@@H](OCc2ccccc2)CCO3)c1,-3%
7,Cc1nn(C)cc1[C@@H]1CC(=O)Nc2c1cnn2C(C)(C)C,-14%
8,CC(C)c1cc(C(=O)N2CC3CC4CC3C2C4O)n[nH]1 (centres undefined),1%
9,CN(C)c1noc(CN2CCc3ccc(F)cc3C2)n1,25%
10,CC1CN(C(=O)Cn2nnc3ccccc3c2=O)CC1N(C)C (centres undefined),-4%
11,CNC(=O)c1cc(Br)cnc1NC,3%
12,CC(=O)c1cccc(S(=O)(=O)N2CCN(C(=O)c3ccc4c(c3)CCC4)CC2)c1,2%
13,Cc1cc(C)cc(Nc2nc(C)cc(=O)n2CC(=O)N2CCN(c3ccc(F)cc3)CC2)c1,-1%
14,COc1ccc(-c2c(C)nn3c(N4CCC(C(=O)NC5CC5)CC4)cc(C)nc23)cc1OC,37%
15,COc1ccc(-c2nccn3cc(C(=O)NCC(C)C)nc23)cc1,-2%
16,COc1ccc(N2CCN(c3nccn4nc(-c5cccs5)cc34)CC2)cc1,6%
17,Cc1ccc(-c2n[nH]c(NC(=O)Nc3ccc(F)c(S(=O)(=O)NC4CC4)c3)c2C)o1,-9%
18,O=C(N[C@H]1C[C@@H]2C[C@H]1CN2C(=O)c1cccc(C(F)(F)F)c1)c1ccccc1,3%
19,CC(C)C[C@H](N)C(=O)N1CC2CCCCC2C1 (some centres undefined),-3%
20,CCc1nnc2ccc(S(=O)(=O)Nc3ccc(Cl)cc3)cn12,8%
21,CN(CC#N)C(=O)c1ccc(Br)cc1Br,-12%
22,CC(C)CS(=O)(=O)Nc1ccccc1C(N)=O,-5%
23,CC(C)CC[C@@H](CCNC1CCN(C)CC1)c1ccc(Cl)cc1,80%
